Results reported in PubChem BioAssay (NCATS).
Several values for one entry are separate records, joined by “and”; a condition that tells them apart may be missing. Identical values can stand only once. Records with an inconclusive call do not appear. Activity calls are given as the source filed them. Unless noted, calls follow the shape of the dose curve; as a rule, active = well fitted curve in the direction sought with a large enough effect; inconclusive = small, poorly fitted or top-dose-only effect, or another doubt; inactive = no such curve, though single readings can be large; an effect the other way counts as inactive or inconclusive.

Assays:
[1] = biological target: Voltage-gated inwardly rectifying potassium channel KCNH2 (Homo sapiens) (UniProt Q12809); test: qHTS Assay for Small Molecule Inhibitors of the Human hERG Channel Activity (AID 588834);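 also: top concentration of the series differs between compounds; % is scaled to controls: 0 for no effect and ±100 for the full control effect; lower thallium flux fluorescence means stronger hERG block; nearly all actives have a fitted effect of over 50% in size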
How it was run: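 Kinetic FDSS fluorescence; U2OS + hERG BacMam (~100 virus particles/cell); FluxOR Tl+ flux; ~10 min cpd; AC50 (Hill).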

[2] = biological target: Glucocorticoid receptor (Homo sapiens) (UniProt P04150); test: qHTS assay for small molecule agonists of glucocorticoid receptor signaling (AID 588532; active = well fitted curve in the direction sought with a large enough effect in the signal ratio, with a control signal flat; the % refers to the signal ratio;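 also: 100% = dexamethasone at 0.1 µM and 0% = DMSO only wells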); conditions: HeLa MMTV-bla, beta-lactamase ratio, agonist, 18 h; stronger effect = higher value; percent of dexamethasone control, DMSO zero
How it was run: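 Agonist-mode qHTS: GRE-driven beta-lactamase in HeLa cells exposed 18 h to titrated compounds (up to 92 uM), then CCF4 ratio read after 2 h at RT; Hill-fitted EC50, efficacy relative to 0.1 uM dexamethasone.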

[3] = biological target: Glucocorticoid receptor (Homo sapiens) (UniProt P04150); test: qHTS assay for small molecule antagonists of glucocorticoid receptor signaling (AID 588533; active = well fitted inhibition curve with a large enough effect in the signal ratio, with a control signal flat, not every such curve was filed as active; the % refers to the signal ratio;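 also: cells stimulated with 2 nM dexamethasone as agonist; % is scaled to controls: 0 for no effect and ±100 for the full control effect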)
How it was run: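 Antagonist-mode qHTS: compound titrations added to GRE-bla HeLa cells, then dexamethasone 2 nM final; 18 h, 37 C. CCF4 FRET fluorescence normalized to dexamethasone and DMSO; IC50 from Hill fit.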

[4] = qHTS assay for small molecule antagonists of peroxisome proliferator-activated receptor delta signaling (AID 588535; active = well fitted inhibition curve with a large enough effect in the signal ratio, with a control signal flat, not every such curve was filed as active; the % refers to the signal ratio;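 as to max response: cells co-treated with a PPAR-delta agonist as stimulator during compound exposure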); conditions: HEK293T PPARd-UAS-bla, beta-lactamase FRET ratio, 18 h; 460 nm channel
How it was run: (§1)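 HEK293T PPAR-delta-UAS-bla cells, 4000/well, 2% charcoal/dextran FBS; 5 h 37 C; cpd titration; 18 h 37 C; CCF4 2 h RT; FI 460/530 nm; Hill fit → IC50, efficacy.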

[5] = biological target: Peroxisome proliferator-activated receptor delta (Homo sapiens) (UniProt Q03181); test: as above
How it was run: as §1

[6] = biological target: Vitamin D3 receptor (Homo sapiens) (UniProt P11473); test: qHTS assay for small molecule antagonists of vitamin D receptor signaling (AID 588541; calls by dose curve;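 also: receptor activated by calcitriol during compound treatment; series mostly up to about 77 µM; % is scaled to controls: 0 for no effect and ±100 for the full control effect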)
How it was run: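 Antagonist-mode beta-lactamase reporter assay: HEK293T VDR-UAS-bla cells were exposed to titrated compound alongside 1-alpha,25-dihydroxyvitamin D3 at 3 nM final for 16 h. Values were normalized to the 50 nM agonist control and DMSO basal, with IC50 and efficacy from Hill equation fits.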

[7] = biological target: Luciferin 4-monooxygenase (Photinus pyralis) (UniProt P08659); test: Biochemical firefly luciferase enzyme assay for NPC (AID 624030);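 also: purified P. pyralis luciferase at 10 nM with luciferin and ATP substrate; series mostly up to about 59 µM; 0% = DMSO and -100% = full luciferase inhibition by PTC124 control; nearly all actives have a fitted effect of over 70% in size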
How it was run: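 Direct inhibition of firefly luciferase enzyme (10 nM final, 50 mM Tris Acetate) assessed by luminescence within 5 minutes. Percent activity scaled between DMSO and PTC124 positive control, with concentration-effect curves classified by fit quality and response.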

[8] = S16 Schwann cell viability assay (CellTiter-Glo assay) (AID 624031);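 also: cellular ATP luminescence as a viability measure; series mostly up to about 58 µM; plate controls were DMSO-treated cells for no effect and cell-free wells for full effect; nearly all actives have a fitted effect of over 70% in size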
How it was run: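 Luminescent ATP read-out (CellTiter-Glo) after 24 h compound exposure of native S16 rat Schwann cells at 37 °C. Signals were normalized between cell-free wells and DMSO-treated cells, set as 0% activity.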

[9] = S16 Schwann cell PMP22 intronic element beta-lactamase assay (AID 624044; calls by dose curve;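 also: 0% = DMSO and -100% = potassium clavulanate positive control; nearly all actives have a fitted effect of over 15% in size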)
How it was run: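 Rat S16 Schwann cells with beta-Lac driven by a PMP22 intronic element, compound-treated 24 h at 37 °C. LiveBLAzer FRET B/G read: 460 nm normalized to potassium clavulanate vs DMSO; 535 nm FRET as viability; concentration-effect curves classified.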

[10] = biological target: Glutaminase kidney isoform, mitochondrial (Homo sapiens) (UniProt O94925); test: qHTS for Inhibitors of Glutaminase (GLS): LOPAC Validation (AID 624146);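 also: glutamate product detected by oxidase and peroxidase coupled Amplex red fluorescence gain; series mostly up to about 46 µM; % is scaled to controls: 0 for no effect and ±100 for the full control effect; nearly all actives have a fitted effect of over 60% in size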
How it was run: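 Read-out is an Amplex red fluorescence increase coupled through glutamate oxidase and HRP, measured before and after 30 min room-temperature incubation. hKGA is in 45 mM KH2PO4 (pH 8.2) with 0.02% Tween-20; glutamine added as 1mM solution.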

[11] = biological target: Thyroid hormone receptor beta (Homo sapiens) (UniProt P10828); test: qHTS assay for small molecule agonists of thyroid hormone receptor beta signaling (AID 588545; calls by dose curve;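 also: 0% = DMSO only and 100% = 10 nM T3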)
How it was run: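 TR-UAS-bla-GripTite HEK 293 cells in medium with 2% charcoal/dextran FBS, 0.1 mM NEAA and 1 mM sodium pyruvate were treated with titrated compounds for 18 hrs at 37 C. Beta-lactamase reporter was read with CCF4 dye (ex 405, em 460/530 nm); EC50 from Hill fits.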

[12] = biological target: Bile acid receptor (Homo sapiens) (UniProt Q96RI1); test: qHTS assay for small molecule antagonists of farnesoid X receptor signaling (AID 588526; calls by dose curve; also: % is scaled to controls: 0 for no effect and ±100 for the full control effect)
How it was run: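 Beta-lactamase reporter antagonist mode: HEK293T FXR-UAS-bla cells, titrated compound, CDCA stimulation, 16 h 37 C, CCF4 dye 2 h RT. Data normalized to CDCA 50 uM and DMSO; Hill-fit IC50.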

[13] = biological target: Peroxisome proliferator-activated receptor gamma (Homo sapiens) (UniProt P37231); test: qHTS assay for small molecule agonists of peroxisome proliferator-activated receptor gamma signaling (AID 588536; active = well fitted curve in the direction sought with a large enough effect in the signal ratio, with a control signal flat, not every such curve was filed as active; the % refers to the signal ratio;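 also: 0% = DMSO basal wells and 100% = rosiglitazone at 2 µM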)
How it was run: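 HEK293 UAS-bla reporter line, 1% charcoal/dextran FBS; titration, 16 h, 37 C; CCF4 loading 2 h RT; fluorescence 460/530 nm. Normalized to rosiglitazone 2 uM = 100%, DMSO = 0%.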

[14] = qHTS assay for small molecule antagonists of retinoid X receptor alpha signaling (AID 588546; active = well fitted inhibition curve with a large enough effect in the signal ratio, with a control signal flat, not every such curve was filed as active; the % refers to the signal ratio;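 also: cells stimulated with 9-cis-retinoic acid as agonist; % is scaled to controls: 0 for no effect and ±100 for the full control effect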); conditions: HEK293T RXRa-UAS-bla, beta-lactamase ratio, antagonist mode; measured here: W530 green channel, cytotoxicity proxy
How it was run: (§2)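 Beta-lactamase reporter inhibition, read as CCF4 fluorescence ratio (ex 405, em 460/530 nm) after 2 h at RT. HEK293T UAS-bla cells, 2500/well, were stimulated with 9-cis-RA at 500 or 100 nM final alongside test compound for 18 h at 37 C.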

[15] = biological target: Retinoic acid receptor RXR-alpha (Homo sapiens) (UniProt P19793); test: as above; conditions: HEK293T RXRa-UAS-bla, beta-lactamase ratio, antagonist mode
How it was run: as §2

[16] = biological target: Thyroid hormone receptor beta (Homo sapiens) (UniProt P10828); test: qHTS assay for small molecule antagonists of thyroid hormone receptor beta signaling (AID 588547; active = well fitted inhibition curve with a large enough effect in the signal ratio, with a control signal flat, not every such curve was filed as active; the % refers to the signal ratio); conditions: TR-UAS-bla HEK293, beta-lactamase ratio, antagonist mode, 18 h
How it was run: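 Inhibition of T3-driven (0.4nM final) beta-lactamase reporter activity was measured over 0.59 nM to 92 uM compound after 18 h at 37 C. The cells were GripTite HEK293 TR-UAS-bla in charcoal/dextran-stripped serum, with CCF4 ratio read-out and IC50 from Hill fits.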

[17] = S16 Schwann cell PMP22 intronic element firefly luciferase assay (AID 624032);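 also: series mostly up to about 58 µM; plate controls were DMSO for no effect and PTC124 positive control mean for full effect; nearly all actives have a fitted effect of over 30% in size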
How it was run: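 Luciferase reporter of PMP22 intronic-element expression in stably transfected S16 rat Schwann cells, read by ONE-Glo luminescence after 24 h compound exposure at 37 C. Activity scaled between DMSO (0%) and positive-control PTC124; concentration-effect curves quality-classified.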

[18] = biological target: Peroxisome proliferator-activated receptor gamma (Homo sapiens) (UniProt P37231); test: qHTS assay for small molecule antagonists of peroxisome proliferator-activated receptor gamma signaling (AID 588537; active = well fitted inhibition curve with a large enough effect in the signal ratio, with a control signal flat, not every such curve was filed as active; the % refers to the signal ratio;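 also: reporter cells co-stimulated with 50 nM rosiglitazone agonist during compound treatment; % of control where 0% means no effect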)
How it was run: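 Antagonist mode, beta-lactamase reporter in HEK293; charcoal/dextran FBS 1%; 3000 cells/well, 37 C 6-6.5 h; cpd titration + rosiglitazone 50 nM final, 16 h 37 C; CCF4, 2 h RT; 460/530 nm; Hill fit → IC50, efficacy.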

[19] = qHTS assay for small molecule agonists of retinoid X receptor alpha signaling (AID 588544; calls by dose curve;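 as to activation: 0% = DMSO basal wells and 100% = reference agonist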); conditions: HEK293T RXRa-UAS-bla, beta-lactamase reporter, 18 h; 530 nm emission
[20] = biological target: Retinoic acid receptor RXR-alpha (Homo sapiens) (UniProt P19793); test: as above

Sequence of Glucocorticoid receptor (Homo sapiens) (P04150 whole entry, looked up): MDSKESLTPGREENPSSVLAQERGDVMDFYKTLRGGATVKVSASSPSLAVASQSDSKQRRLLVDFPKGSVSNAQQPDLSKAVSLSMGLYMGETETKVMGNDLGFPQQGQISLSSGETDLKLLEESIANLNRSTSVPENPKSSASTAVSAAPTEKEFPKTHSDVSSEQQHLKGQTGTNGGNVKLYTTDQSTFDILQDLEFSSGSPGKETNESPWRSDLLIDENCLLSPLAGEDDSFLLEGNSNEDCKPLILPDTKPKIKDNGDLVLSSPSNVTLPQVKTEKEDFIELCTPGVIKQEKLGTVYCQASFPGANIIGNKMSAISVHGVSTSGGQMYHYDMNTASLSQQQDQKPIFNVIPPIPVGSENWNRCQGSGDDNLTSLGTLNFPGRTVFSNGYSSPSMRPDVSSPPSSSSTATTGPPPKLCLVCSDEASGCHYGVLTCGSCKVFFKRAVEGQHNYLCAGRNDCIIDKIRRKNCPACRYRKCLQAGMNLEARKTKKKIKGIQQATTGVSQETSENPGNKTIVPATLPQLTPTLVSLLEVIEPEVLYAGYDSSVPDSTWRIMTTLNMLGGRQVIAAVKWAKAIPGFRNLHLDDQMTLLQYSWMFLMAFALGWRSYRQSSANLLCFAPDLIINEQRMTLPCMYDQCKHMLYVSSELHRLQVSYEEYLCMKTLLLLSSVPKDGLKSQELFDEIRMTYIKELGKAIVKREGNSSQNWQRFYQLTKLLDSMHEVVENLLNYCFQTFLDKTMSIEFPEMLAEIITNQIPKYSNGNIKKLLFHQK
Sequence of Vitamin D3 receptor (Homo sapiens) (P11473 whole entry, looked up): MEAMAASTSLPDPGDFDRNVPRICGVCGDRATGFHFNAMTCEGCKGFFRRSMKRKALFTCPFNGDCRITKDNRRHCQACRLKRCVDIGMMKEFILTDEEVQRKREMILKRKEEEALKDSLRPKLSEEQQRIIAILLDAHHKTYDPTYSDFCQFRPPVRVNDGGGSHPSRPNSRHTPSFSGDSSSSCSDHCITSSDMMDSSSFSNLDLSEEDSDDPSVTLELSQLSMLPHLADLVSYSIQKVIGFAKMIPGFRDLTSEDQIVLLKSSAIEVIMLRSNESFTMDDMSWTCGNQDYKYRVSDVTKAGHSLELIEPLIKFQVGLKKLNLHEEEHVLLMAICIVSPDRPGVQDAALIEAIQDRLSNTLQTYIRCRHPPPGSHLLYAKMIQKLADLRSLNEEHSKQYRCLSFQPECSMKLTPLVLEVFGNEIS
Sequence of Peroxisome proliferator-activated receptor gamma (Homo sapiens) (P37231 whole entry, looked up): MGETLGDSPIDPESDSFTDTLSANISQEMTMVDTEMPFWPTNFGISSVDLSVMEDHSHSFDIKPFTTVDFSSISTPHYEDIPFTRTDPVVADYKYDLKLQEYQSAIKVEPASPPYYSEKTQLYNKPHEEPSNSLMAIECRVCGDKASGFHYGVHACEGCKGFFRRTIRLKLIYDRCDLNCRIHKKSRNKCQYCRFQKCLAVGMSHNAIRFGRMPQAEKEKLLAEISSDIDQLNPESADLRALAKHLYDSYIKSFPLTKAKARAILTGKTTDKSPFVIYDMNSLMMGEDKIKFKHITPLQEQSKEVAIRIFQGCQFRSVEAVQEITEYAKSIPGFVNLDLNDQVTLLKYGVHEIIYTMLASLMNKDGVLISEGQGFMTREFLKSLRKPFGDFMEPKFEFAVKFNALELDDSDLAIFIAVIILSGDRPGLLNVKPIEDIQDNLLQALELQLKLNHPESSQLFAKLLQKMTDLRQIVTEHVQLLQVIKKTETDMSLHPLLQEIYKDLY
Sequence of Bile acid receptor (Homo sapiens) (Q96RI1 whole entry, looked up): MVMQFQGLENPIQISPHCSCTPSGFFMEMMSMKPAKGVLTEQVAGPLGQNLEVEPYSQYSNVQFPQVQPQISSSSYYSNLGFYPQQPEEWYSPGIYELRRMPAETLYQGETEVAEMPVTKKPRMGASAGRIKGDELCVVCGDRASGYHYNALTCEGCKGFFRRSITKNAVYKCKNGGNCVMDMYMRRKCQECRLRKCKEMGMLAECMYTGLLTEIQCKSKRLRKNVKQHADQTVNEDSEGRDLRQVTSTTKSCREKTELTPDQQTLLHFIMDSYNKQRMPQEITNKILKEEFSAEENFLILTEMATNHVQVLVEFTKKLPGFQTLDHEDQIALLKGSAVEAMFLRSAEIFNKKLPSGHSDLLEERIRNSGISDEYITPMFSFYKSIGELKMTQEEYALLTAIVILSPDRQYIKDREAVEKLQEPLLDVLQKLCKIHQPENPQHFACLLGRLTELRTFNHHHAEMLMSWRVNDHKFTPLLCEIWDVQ
Sequence of Luciferin 4-monooxygenase (Photinus pyralis) (P08659 whole entry, looked up): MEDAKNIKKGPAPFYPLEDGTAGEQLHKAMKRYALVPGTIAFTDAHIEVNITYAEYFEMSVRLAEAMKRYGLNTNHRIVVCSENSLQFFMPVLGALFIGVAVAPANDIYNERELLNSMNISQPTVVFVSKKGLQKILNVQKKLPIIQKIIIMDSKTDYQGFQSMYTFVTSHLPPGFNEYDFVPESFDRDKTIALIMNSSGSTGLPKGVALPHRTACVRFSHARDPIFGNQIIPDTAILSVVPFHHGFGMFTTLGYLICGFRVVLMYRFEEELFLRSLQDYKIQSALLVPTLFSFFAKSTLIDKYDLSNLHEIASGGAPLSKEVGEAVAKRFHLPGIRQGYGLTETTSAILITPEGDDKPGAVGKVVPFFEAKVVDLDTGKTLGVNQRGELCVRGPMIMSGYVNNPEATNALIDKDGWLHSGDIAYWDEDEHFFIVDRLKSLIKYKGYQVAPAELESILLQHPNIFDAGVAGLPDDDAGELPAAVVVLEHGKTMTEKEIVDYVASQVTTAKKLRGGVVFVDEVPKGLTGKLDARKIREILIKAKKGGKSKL
Sequence of Retinoic acid receptor RXR-alpha (Homo sapiens) (P19793 whole entry, looked up): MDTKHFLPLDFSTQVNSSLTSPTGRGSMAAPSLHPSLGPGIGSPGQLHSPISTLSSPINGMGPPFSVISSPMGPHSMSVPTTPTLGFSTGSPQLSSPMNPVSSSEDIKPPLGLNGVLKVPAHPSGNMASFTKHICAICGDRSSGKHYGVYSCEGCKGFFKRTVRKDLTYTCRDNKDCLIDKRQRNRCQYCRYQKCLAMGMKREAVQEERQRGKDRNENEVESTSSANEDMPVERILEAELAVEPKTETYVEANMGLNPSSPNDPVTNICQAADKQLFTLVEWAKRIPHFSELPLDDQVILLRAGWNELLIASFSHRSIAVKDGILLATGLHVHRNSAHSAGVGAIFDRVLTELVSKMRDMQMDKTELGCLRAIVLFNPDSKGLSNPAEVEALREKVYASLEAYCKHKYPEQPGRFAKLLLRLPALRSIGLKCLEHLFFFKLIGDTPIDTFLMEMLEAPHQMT
Sequence of Voltage-gated inwardly rectifying potassium channel KCNH2 (Homo sapiens) (Q12809 whole entry, looked up): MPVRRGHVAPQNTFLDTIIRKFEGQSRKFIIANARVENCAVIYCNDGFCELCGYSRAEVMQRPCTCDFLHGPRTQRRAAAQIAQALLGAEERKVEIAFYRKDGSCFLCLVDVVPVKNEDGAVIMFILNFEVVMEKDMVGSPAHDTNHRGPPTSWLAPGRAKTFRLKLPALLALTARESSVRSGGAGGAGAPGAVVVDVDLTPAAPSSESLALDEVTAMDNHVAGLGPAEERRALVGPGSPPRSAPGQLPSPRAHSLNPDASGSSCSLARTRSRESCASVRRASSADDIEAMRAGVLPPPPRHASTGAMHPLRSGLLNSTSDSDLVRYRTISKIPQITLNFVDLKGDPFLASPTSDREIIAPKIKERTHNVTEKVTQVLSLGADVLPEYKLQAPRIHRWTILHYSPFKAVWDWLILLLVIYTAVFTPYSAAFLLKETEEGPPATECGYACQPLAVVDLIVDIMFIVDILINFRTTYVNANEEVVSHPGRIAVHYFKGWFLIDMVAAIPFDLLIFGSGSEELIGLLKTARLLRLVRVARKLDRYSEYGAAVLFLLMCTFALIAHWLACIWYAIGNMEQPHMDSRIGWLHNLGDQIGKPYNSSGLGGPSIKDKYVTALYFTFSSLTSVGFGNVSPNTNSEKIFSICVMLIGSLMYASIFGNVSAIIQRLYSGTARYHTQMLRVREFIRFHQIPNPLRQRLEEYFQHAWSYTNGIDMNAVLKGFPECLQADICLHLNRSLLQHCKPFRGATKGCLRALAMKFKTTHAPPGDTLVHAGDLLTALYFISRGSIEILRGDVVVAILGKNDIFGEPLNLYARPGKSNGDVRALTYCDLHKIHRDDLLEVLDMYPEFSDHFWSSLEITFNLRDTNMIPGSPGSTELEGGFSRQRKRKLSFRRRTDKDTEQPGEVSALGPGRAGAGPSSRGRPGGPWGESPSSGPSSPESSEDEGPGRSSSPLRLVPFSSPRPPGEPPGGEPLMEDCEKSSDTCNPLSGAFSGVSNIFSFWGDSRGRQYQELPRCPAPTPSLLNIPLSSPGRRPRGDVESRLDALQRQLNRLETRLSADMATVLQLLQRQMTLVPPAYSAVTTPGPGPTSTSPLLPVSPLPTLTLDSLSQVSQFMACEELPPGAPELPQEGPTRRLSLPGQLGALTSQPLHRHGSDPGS
Sequence of Peroxisome proliferator-activated receptor delta (Homo sapiens) (Q03181 whole entry, looked up): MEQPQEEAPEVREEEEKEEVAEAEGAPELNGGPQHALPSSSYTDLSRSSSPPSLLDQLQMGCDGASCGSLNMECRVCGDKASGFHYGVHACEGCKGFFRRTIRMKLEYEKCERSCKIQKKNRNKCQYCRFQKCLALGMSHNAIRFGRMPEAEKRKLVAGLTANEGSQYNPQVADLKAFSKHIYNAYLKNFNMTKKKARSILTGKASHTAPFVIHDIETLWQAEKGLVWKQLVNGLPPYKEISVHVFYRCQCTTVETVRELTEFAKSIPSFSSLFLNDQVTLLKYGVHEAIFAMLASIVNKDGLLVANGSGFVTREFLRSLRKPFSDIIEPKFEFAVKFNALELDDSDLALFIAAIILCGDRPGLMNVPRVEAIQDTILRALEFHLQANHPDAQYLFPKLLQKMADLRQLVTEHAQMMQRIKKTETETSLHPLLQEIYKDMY

C[C@@H](CN1CC(=O)NC(=O)C1)N1CC(=O)NC(=O)C1
inactive: Potency [1]

Nc1nc(N)c2nc(CNc3ccc(C(=O)NC(CCC(=O)O)C(=O)O)cc3)cnc2n1 (configuration not stated)
inactive: activation [2] 7.7% | outcome [3] | outcome [5] | outcome [6] | Potency [1] | Potency [7] | Potency [8] | Potency [9] | outcome [10]
44.5%: max response [4]

CC(=O)Oc1ccccc1C(=O)Nc1ncc([N+](=O)[O-])s1
-31.7%: max response [4]
inactive: activation [2] -4.89% | outcome [5] | outcome [11] | Potency [1]

COc1ccccc1OCC(O)COC(N)=O (configuration not stated)
inactive: Potency [1]

NS(=O)(=O)c1cc2c(cc1Cl)NC(C(Cl)Cl)NS2(=O)=O (configuration not stated)
inactive: Potency [1]

CC1=NN(c2ccccc2)C(=O)C1
3.18%: max response [14]
inactive: outcome [12] | outcome [3] | outcome [5] | outcome [13] | outcome [11] | max response [15] 23.1% | activity change % (negative = inhibition) [16] -16% and 3.19% | Potency [1] | Potency [7] | Potency [8] | Potency [17] | Potency [9]
-24.3%: max response [4]

NC(N)=NC(N)=NCCc1ccccc1
0.584% and 0.821%: max response [14]
-11.9% and 9.95%: max response [4]
inactive: activation [2] 10% and -5.38% | outcome [5] | outcome [13] | Potency [18] | outcome [20] | outcome [11] | max response [15] 19.7% and -15.5% | Potency [1] | Potency [7] | Potency [8] | Potency [17]
8.58% and 2.73%: max response [19]

N[C@@H](Cc1ccc(O)c(O)c1)C(=O)O
-19.3%: max response [14]
inactive: outcome [12] | activation [2] -2.15% | outcome [3] | outcome [13] | Potency [18] | outcome [6] | outcome [20] | outcome [11] | max response [15] 0.985% | activity change % (negative = inhibition) [16] -11.9% | Potency [9]
-21.2%: max response [19]

Cc1ncc([N+](=O)[O-])n1CCO
-0.982%: max response [4]
inactive: outcome [5] | outcome [13] | outcome [20] | outcome [11] | max response [15] 26.4% | activity change % (negative = inhibition) [16] -13.7% | Potency [1] | Potency [7] | Potency [8] | Potency [17]
-7.09%: max response [14]
1.6%: max response [19]

CO[C@@H]1[C@@H](OC(N)=O)[C@@H](O)[C@H](Oc2ccc3c(O)c(NC(=O)c4ccc(O)c(CC=C(C)C)c4)c(=O)oc3c2C)OC1(C)C
inactive: Potency [1]

Cc1nnc(NS(=O)(=O)c2ccc(N)cc2)s1
inactive: outcome [13] | outcome [6] | outcome [20] | outcome [11] | max response [15] -2.27% | activity change % (negative = inhibition) [16] -6.41% | Potency [1] | Potency [7] | Potency [8] | Potency [17]
-10.5%: max response [19]
-2.81%: max response [14]

CS(=O)(=O)c1ccc([C@@H](O)[C@@H](CO)NC(=O)C(Cl)Cl)cc1
inactive: Potency [1]

CN(C)CCc1c[nH]c2ccc(C[C@H]3COC(=O)N3)cc12
inactive: Potency [1]
